Screening data deposited in PubChem by Broad Institute.
CDK5 inh = blocks human CDK5/p35 kinase activity | Q00535+Q15078 | Recombinant CDK5/p35, ADP-Glo luminescence, 60 min | inhibition, % at 10 µM | actives 0.01% (n = 330,000);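 active = highest replicate inhibition of at least 50% and at least 75% of replicates reaching 50%; inconclusive = only one of the two criteria met; inactive = both criteria failed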;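 note: plate controls were DMSO neutral control for no effect and GW8510 at 10 µM for full effect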
SIRT5 block = blocks human SIRT5 desuccinylation of peptide; actives 1.1% (n = 330,000); AID 652115; Q9NXA8; Purified SirT5, succinyl-peptide AMC, trypsin-coupled fluorescence; inhibition, % at 15 µM; in the data active = inhibition above about 15%; inconclusive = no clear call, values can overlap the other calls
Target sequence (Q9NXA8 whole entry, looked up): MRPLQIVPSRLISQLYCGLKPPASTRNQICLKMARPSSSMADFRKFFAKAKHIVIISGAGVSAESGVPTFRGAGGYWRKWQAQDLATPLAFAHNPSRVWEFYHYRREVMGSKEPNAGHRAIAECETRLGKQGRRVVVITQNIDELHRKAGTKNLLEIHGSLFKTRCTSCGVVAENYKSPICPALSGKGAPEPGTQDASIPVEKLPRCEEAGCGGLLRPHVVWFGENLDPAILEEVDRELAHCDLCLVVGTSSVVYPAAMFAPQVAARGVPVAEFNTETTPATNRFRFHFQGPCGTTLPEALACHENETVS
FGF22 binding = binders of recombinant human FGF22 by thermal shift | Q9HCT0 | SYPRO orange fluorescence; percent of sucrose octasulfate shift, DMSO zero | activity (Tm shift, normalised), % at 9.99 µM | actives 1.5% (n = 340,000);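 active = mean Tm shift, scaled 0 neutral to 100 positive control, at about 1.3% or above, every replicate too, limit read from the data; inconclusive = no clear call, values can overlap the other calls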
Target sequence (Q9HCT0 whole entry, looked up): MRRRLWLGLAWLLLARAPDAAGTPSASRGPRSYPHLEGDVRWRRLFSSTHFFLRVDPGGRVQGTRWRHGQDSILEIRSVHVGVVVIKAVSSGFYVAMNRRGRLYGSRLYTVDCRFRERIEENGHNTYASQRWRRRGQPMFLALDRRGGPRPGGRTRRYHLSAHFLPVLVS
PvdQ acylase = blocks Pseudomonas aeruginosa PvdQ acylase activity; purified PvdQ acylase, fluorescence plate reader; inhibition, % at 10 µM; actives 0.063% (n = 340,000); in the data active = inhibition above about 30%, passing the limit was not always enough; inconclusive = no clear call, values can overlap the other calls;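 note: 0% = vehicle neutral wells and 100% = reference inhibitor wells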
PglD inh = blocks C. jejuni PglD acetyltransferase activity; inhibition, % at 12.5 µM; actives 0.098% (n = 360,000); purified PglD enzyme, DTNB colorimetric CoA detection; in the data active = inhibition above about 16%, passing the limit was not always enough; inconclusive = no clear call, values can overlap the other calls
dFosB act-1 = enhances mouse delta FosB homodimer DNA binding | P13346 | purified delta FosB, TAMRA-CDK5 oligo fluorescence polarization; percent of positive-control signal above neutral wells | activation, % at 25 µM | actives 0.99% (n = 340,000) | AID 493131;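 active = mean activation above about 17%, with every replicate also reaching it, limit read from the data, passing the limit was not always enough; inconclusive = only one of the two conditions met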
dFosB act-2 = enhances mouse delta FosB homodimer binding to DNA; shares compounds with dFosB act-1; purified delta FosB, TAMRA-CDK5 oligo fluorescence polarization; normalised: neutral wells 0, positive control 100; activation, % at 24.9 µM; 2,400 tested, under 10 active;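 active = highest replicate activation at or above 34% and every replicate reaching that threshold; inconclusive = meets only one of the two criteria; inactive = meets neither criterion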;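 note: higher polarization means more probe DNA bound by delta FosB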
Starred values were filed as active, the others as inactive; ? = inconclusive; · = not tested or not shown. Rows were chosen to be rich in hits. Some 2.8% of all compounds tested hit in one or more screens of this group.

SMILES	CDK5 inh	SIRT5 block	FGF22 binding	PvdQ acylase	PglD inh	dFosB act-1	dFosB act-2
CO[C@H]1CN(C)C(=O)c2cc(NC(=O)C3CC3)ccc2OC[C@@H](C)N(C(=O)C2CCCCC2)C[C@@H]1C	·	-1	0	·	-2	·	·
COc1ccc2nc(NC(=O)C3CCN(S(=O)(=O)c4cccs4)CC3)sc2c1	0	·	·	-10	0	25*	?
Cc1ccc(NC(=O)Cn2nnc(-c3ccccc3NC(=O)c3cccs3)n2)cc1	0	·	·	-7	-1	48*	6
C[C@H](CO)N1C[C@H](C)[C@@H](CN(C)S(=O)(=O)c2ccc(F)cc2)OCCCC[C@H](C)Oc2ccc(NC(=O)Nc3ccc4c(c3)OCO4)cc2C1=O	·	9	·	·	-2	·	·
Cc1ccc(NC(=O)CN2C(=O)c3ccccc3C2=O)cc1	-1	·	0	-5	2	2	·
C[C@@H]1CN([C@@H](C)CO)C(=O)Cc2cc(NC(=O)NC3CCCCC3)ccc2O[C@H]1CN(C)S(=O)(=O)c1cccs1	·	1	0	·	-2	·	·
C[C@@H]1CN([C@@H](C)CO)C(=O)c2cc(C#Cc3ccccn3)cnc2O[C@@H]1CN(C)C(=O)c1ccccn1	·	2	0	·	-4	·	·
COc1ccc(OC)c(-c2csc(NC(=O)CSc3nnnn3C)n2)c1	2	-1	0	-6	·	33*	·
COc1ccc(NC(=O)N(C)C[C@@H]2OCCCC[C@H](C)Oc3ccc(NS(=O)(=O)c4cn(C)cn4)cc3C(=O)N([C@H](C)CO)C[C@@H]2C)cc1	·	-1	0	·	1	·	·
CC(C)CN(C(=O)COC(=O)CSc1ccccc1)c1c(N)n(Cc2ccccc2)c(=O)[nH]c1=O	-2	-4	0	-26	1	29*	1
CCC(=O)Nc1ccc(Cl)c(NC(=S)NC(=O)COc2ccccc2)c1	-1	0	44*	-10	·	35*	?
C#CCOCCOCCOCCNc1nc(N2CCN(C(=O)[C@H](CCCCN)n3cc([C@@H](N)C(C)CC)nn3)CC2)nc(N2CCN(C(=O)[C@H](CCCCN)n3cc([C@@H](N)CC(C)C)nn3)CC2)n1 (some centres not stated)	6	·	0	-18	3	28*	?
Cc1csc(NC(=O)c2ccc(S(C)(=O)=O)cc2)n1	-3	19*	0	-3	·	-9	·
Cc1ccccc1NC(=O)CSc1nc(N)c(C#N)c(-c2cccs2)c1C#N	-4	·	·	-1	-6	61*	3
CN1/C(=C\C(=O)c2ccco2)C(C)(C)c2ccccc21	-1	-5	0	-10	-2	24*	0
CSc1cccc(NC(=O)c2nnn(CC(=O)Nc3cc(C)cc(C)c3)c2N)c1	0	-6	0	-5	0	64*	0
O=S(=O)(Cc1ccccc1)c1ccccc1-c1nnc(-c2ccccc2)o1	-1	·	·	-13	4	32*	6
CCOC(=O)N1CCN(C(=O)Cn2nc(C)n3nc(-c4ccccc4)cc3c2=O)CC1	0	-1	0	9	2	-18	·
CCOc1ccc2nc(NC(=O)c3ccc(OC)c(S(=O)(=O)N4CCOCC4)c3)sc2c1	-1	·	·	-16	2	26*	5
O=C(Nc1cccnc1Cl)c1cc([N+](=O)[O-])ccc1Cl	2	-1	0	-10	3	-5	·
O=C(NC(NC(=S)Nc1c(Cl)cccc1Cl)C(Cl)(Cl)Cl)OCc1ccccc1 (configuration not stated)	-1	3	0	-9	·	16*	6
O=[N+]([O-])c1ccccc1S(=O)(=O)N1CCN(Cc2ccc(OCCO)cc2)CC1	·	-3	0	·	-3	·	·
Cc1c(C(=O)OCC(=O)N2CC(=O)Nc3ccccc32)oc2ccccc12	1	·	·	0	-5	33*	-7
COc1ccc(C(=O)N/N=C/c2c[nH]c3ccccc23)cc1	-1	2	0	-11	1	-5	·
O=C(CN1C(=O)C2CCCCC2C1=O)NC1CCCc2ccccc21 (configuration not stated)	0	-5	·	-7	3	-6	·
SMILES	CDK5 inh	SIRT5 block	FGF22 binding	PvdQ acylase	PglD inh	dFosB act-1	dFosB act-2
COc1ccc(S(=O)(=O)N(C)C[C@@H]2Oc3ccc(NC(=O)CCCN(C)C)cc3CC(=O)N([C@@H](C)CO)C[C@H]2C)cc1	·	-3	0	·	0	·	·
O=C(CC(NC(=O)c1ccccc1Cl)c1ccccc1)NCCc1ccc(Cl)cc1 (configuration not stated)	-1	·	·	-7	-5	25*	0
O=C(Cc1sc(-c2ccccc2Cl)nc1-c1ccccc1)Nc1ccc(F)cc1	-1	·	·	-7	·	25*	-1
N#C[C@H]1[C@@H](c2ccccc2C2=CCCCC2)[C@H](CO)N1C(=O)c1cccc(F)c1	·	4	0	·	·	·	·
O=C(Cc1ccccc1)Nc1ccc2oc(-c3cccnc3)nc2c1	0	·	·	-3	-1	22*	1
COc1ccc(OCc2nnc(NC(=O)Nc3ccc(F)cc3)s2)cc1	-1	·	·	-1	-4	73*	-1
COc1cc(CCCN2C(N)=NC[C@@H]2c2ccccc2)cc(OC)c1OC	-1	-3	0	-11	-2	-6	·
O=C(O)C[C@H]1CC[C@@H](NC(=O)CCN2CCCCC2)[C@H](CO)O1	·	-1	·	·	·	·	·
COc1cc(OC)cc(C(=O)OCC(=O)NCc2ccc3c(c2)OCO3)c1	-1	0	44*	-2	·	4	·
Cc1cc(C)c(NC(=O)CSCc2nc3sc(C)c(C)c3c(=O)[nH]2)c(Cl)c1	1	3	0	-5	0	32*	1
COc1cc(/C=C2\SC(=Nc3ccccc3)NC2=O)cc(Cl)c1O	0	3	0	-3	-4	-7	·
Cc1cc(C)c(NC(=O)Cn2nnc(C(=O)NCc3cccs3)c2N)c(C)c1	-2	·	·	-8	0	12	·
CC(C)OC(=O)N(C)C[C@H]1OCc2ccccc2-c2ccccc2C(=O)N([C@H](C)CO)C[C@@H]1C	·	-7	0	·	5	·	·
Cc1ccc(C(=O)NC(NC(=O)c2ccc(C)cc2)C(Cl)Cl)cc1	-1	·	·	-6	1	24*	1
Cc1ccc(S(=O)(=O)N(C)C[C@@H]2Oc3ccc(NC(=O)Cc4ccccc4)cc3C(=O)N([C@@H](C)CO)C[C@@H]2C)cc1	·	1	0	·	-1	·	·
NS(=O)(=O)c1cccc(NC(=O)c2cc3ccccc3o2)c1	0	-2	0	-16	·	-8	·
C[C@@H]1CN([C@H](C)CO)C(=O)Cc2cc(NC(=O)Nc3ccc(C(F)(F)F)cc3)ccc2O[C@H]1CN(C)C(=O)Nc1ccc(F)cc1	·	-1	0	·	0	·	·
CCCN(C)C[C@H]1Oc2cc(C#CC3(O)CCCC3)ccc2S(=O)(=O)N([C@@H](C)CO)C[C@H]1C	·	4	0	·	0	·	·
O=C(CCC(=O)c1ccc(Oc2ccccc2)cc1)Nc1cccc(Cl)c1	-1	-5	0	-8	5	26*	0
Cn1nc(C(=O)Nc2ccc(Br)cc2)cc1C(=O)Nc1ccc(Br)cc1	1	-4	0	2	-6	40*	5
